For eight compounds, growth results are on record in PubChem BioAssay (NCI).

Common to all, as to test: NCI-60 one-dose screen, 48 h (100 = growth as untreated, 0 = no growth, -100 = all killed)
What all share (settings): 10 µM unless noted

For assay [1], the system named is NCI-H23 lung.
Assay [2] relates to NCI-H226 lung.
The subject of assay [3] is NCI-H322M lung.
Assay [4] has as its system HOP-62 NSCLC.
Assay [5] has as its system NCI-H460 lung.
For assay [6], the system named is HOP-92 NSCLC.
Assay [7] has as its system NCI-H522 lung.
In assay [8] the test system is A549/ATCC NSCLC.
Assay [9] concerns 786-0 renal.
In assay [10] the test system is COLO 205 colon.
Assay [11] relates to DU-145 prostate.
Assay [12] has as its system K-562 leukemia.
Assay [13] has as its system MALME-3M melanoma.
Assay [14] relates to MDA-MB-231 breast.
For assay [15], the system named is SF-268 CNS.
Assay [16] relates to SF-295 CNS.
Assay [17] relates to SF-539 CNS.
For assay [18], the system named is UACC-257 melanoma.
The test system of assay [19] is M14 melanoma.

This is part of a sample that, as a whole, favours compounds with a hit. Of some 83,000 tested, about 20% had one in any assay.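 Step 1: grow cells in 96-well plates. Step 2: add test compound at a single concentration. Step 3: incubate 48 h. Step 4: record percent growth.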 A number with no mark means an inactive call. Activity calls are given as the source filed them. Rule for the calls: active = growth percent below 10; inactive = the rest.

As to `CN(C)Cc1c(-c2ccccc2)[nH]c2ccccc12`, the growth was 88.7% in assay [1]; 106% in assay [2]; 114% in [3]; 80.3% in assay [4]; 99.5% in assay [5]; 96.4% in [6]. The growth in assay [7] was 82.5%; in assay [8], 80.3%; in assay [9], 90%; in assay [10], 107%; in assay [11] it was 113%; in assay [12] it was 107%. Besides, the growth in assay [13] is 128%; in assay [14], 102%; in [15] it was 92.1%; in assay [16], 92.7%; in assay [17] it was 106%; in assay [18], 99.3%. Moreover, the growth in assay [19] is 82.6%.

As to `Cc1cccc(C)c1-c1cc(Cc2ccc(Cl)cc2)c(=O)[nH]n1`, the growth in assay [1] is 84.9%; in [2] it was 97.3%; in assay [3] it was 111%; in [4], 99.4%; in assay [5], 109%; in assay [6] it was 78.6%. In addition, the growth is 95.3% in [7]; 37% in [8]; 104% in [9]; 108% in [10]; 105% in assay [11]; 89.5% in assay [12]. The growth in assay [13] was 111%; in assay [14], 94.3%; in assay [15], 93.6%; in [16] it was 104%; in [17], 111%; in assay [18], 42.3%. Moreover, the growth in assay [19] was 114%.

Turning to `COc1ccc(C2CC(c3cccc(Nc4ccncc4)c3)=NN2c2ccccc2)cc1` (centres undefined), the growth in assay [1] is 82.8%; in [2], 94.7%; in assay [3] it was 68.2%; in assay [4], 43.9%; in assay [5], -40.8% (active); in assay [6], 47.6%. Moreover, the growth in assay [7] was 39.9%; in assay [8], 39.9%; in assay [9] it was -4.64% (active); in [10], -55% (active); in assay [11], 42.2%; in [12], 1.17% (active). The growth in [13] was -70% (active); in assay [14], 62.5%; in assay [15], 72.2%; in assay [16], 64%; in assay [17], 59.7%; in assay [18] it was -35.6% (active). The growth in [19] was -46% (active).

As for `COc1cc(NCC(O)CN(CC(C)C)CC(C)C)c2nc(C)ccc2c1` (centres undefined), the growth is 85.6% in assay [1]; 88.5% in [2]; 107% in [3]; 67.7% in assay [4]; 96.5% in assay [5]; 98.6% in assay [6]. The growth in [7] was 68.2%; in [8] it was 67.3%; in [9], 90.7%; in assay [10] it was 66.3%; in [11], 97.9%; in assay [12] it was 78.4%. In addition, the growth in [13] is 119%; in assay [14], 55.9%; in [15], 78.9%; in [16] it was 100%; in [17] it was 108%; in assay [18], 54.1%.

For the compound `CC1=CC2(C)/C=C(C)/C=C\CC(O)/C=C3/C=CC(=C4C(=O)OC2(CC1C)C4=O)OC3` (centres undefined), the growth was -97.5% (active) in assay [1]; 59.4% in assay [2]; 98.8% in assay [3]; 90.9% in [4]; 29.2% in assay [5]; -75.7% (active) in assay [6]. The growth was -50.5% (active) in [7]; 8.64% (active) in assay [8]; -92.1% (active) in assay [9]; -80.5% (active) in [10]; -85.4% (active) in assay [11]; 2.75% (active) in [12]. Besides, the growth in [13] is -96.3% (active); in assay [14] it was 24.2%; in [15] it was -22.4% (active); in [16] it was 41.4%; in assay [17] it was -82.1% (active); in assay [18] it was -57% (active).

`CCN(CC)CCOC(COc1cc(C)cc(C)c1)COc1cc(C)cc(C)c1`: the growth in assay [1] is 37.9%; in assay [2], 54.4%; in assay [3], 48.7%; in assay [4], 54.3%; in assay [5], 9.62% (active); in assay [6], 22.7%. Moreover, the growth in assay [7] was 35.4%; in assay [8], 47.8%; in assay [9], 44.9%; in assay [10] it was -15.8% (active); in [11], 48.1%; in assay [12] it was 2.57% (active). Moreover, the growth in [13] is 13.6%; in assay [14], 23.8%; in [15], 56.6%; in assay [16] it was 48.9%; in assay [17], 61.9%; in assay [18], 65.1%.

With `Nc1nc(N)nc(NCc2ccccc2)n1`, the growth in assay [1] was 97.1%; in assay [2], 95.4%; in [3], 95.4%; in assay [4], 105%; in [5], 109%; in assay [6] it was 108%. Also, the growth is 99.3% in assay [7]; 101% in [8]; 102% in assay [9]; 119% in assay [10]; 112% in assay [11]; 89.3% in [12]. The growth in assay [13] was 108%; in assay [14] it was 108%; in [15], 100%; in assay [16], 100%; in assay [17], 100%; in assay [18], 110%. Moreover, the growth in assay [19] is 107%.

For `COc1ccc(C(=O)c2cc3c(N)c(C(=O)Nc4cccc(Cl)c4C)sc3nc2C)cc1`, the growth was 29.3% in assay [1]; 44% in [2]; 52.6% in assay [3]; 29.1% in assay [4]; 6.21% (active) in assay [5]; 27.7% in assay [6]. Also, the growth is -8.11% (active) in assay [7]; 13.2% in assay [8]; 29% in assay [9]; -26.2% (active) in assay [10]; 9.62% (active) in [11]; 2.9% (active) in assay [12]. The growth in assay [13] is 54.5%; in assay [14], 15%; in assay [15] it was 18.4%; in assay [16], 26.5%; in [17] it was -10.2% (active); in [18] it was 57.6%. Further, the growth in assay [19] was 5.63% (active).
